In PubChem BioAssay (NCI):
This is part of a sample that, as a whole, favours compounds with a hit. Of some 83,000 tested, about 20% had one in any assay.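 Assay: single dose, 48 h. Readout: percent growth (0 = no net growth; negative = cell death). Active: <10.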 Unmarked numbers belong to inactive results. The source made the active and inactive calls.

Legend:
Assay in all cases: NCI-60 one-dose screen, 48 h (100 = growth as untreated, 0 = no growth, -100 = all killed)
Conditions in all cases: 10 µM unless noted
SK-MEL-2 melanoma = tested on: SK-MEL-2 melanoma
EKVX NSCLC = tested on: EKVX NSCLC
SN12C renal = tested on: SN12C renal
UO-31 renal = tested on: UO-31 renal
TK-10 renal = tested on: TK-10 renal
ACHN renal = tested on: ACHN renal
CAKI-1 renal = tested on: CAKI-1 renal
A498 renal = tested on: A498 renal
CCRF-CEM leukemia = tested on: CCRF-CEM leukemia
MOLT-4 leukemia = tested on: MOLT-4 leukemia

Structure (SMILES)	growth (SK-MEL-2 melanoma)	growth (EKVX NSCLC)	growth (SN12C renal)	growth (UO-31 renal)	growth (TK-10 renal)	growth (ACHN renal)	growth (CAKI-1 renal)	growth (A498 renal)	growth (CCRF-CEM leukemia)	growth (MOLT-4 leukemia)
CNC(=O)Nc1ccc(Nc2cc(-c3ccc(-n4cccn4)cc3)[nH]n2)c(C)c1	122%	109%	101%	85.4%	138%	109%	113%	129%	93.1%	
CC1(C)CC[C@]23CC[C@]4(C)[C@H](CC[C@@H]5[C@@]6(C)CC[C@H](N)C(C)(C)[C@@H]6CC[C@]54C)[C@H]2[C@H]1OC3	108%	63.1%	79.1%	82.7%	135%	36.5%	1.94% (active)	108%	-5.4% (active)	
O=C1Nc2ccc(F)cc2/C1=C\C(=O)c1ccc(NS(=O)(=O)c2ccccc2)cc1	115%	82.8%	87.2%	70%	130%	74.6%	72.9%	115%	8.68% (active)	
C#Cc1nc(C(=O)NCCCCCCC(=O)NO)cs1	8.08% (active)	53.5%	36.7%	-91.3% (active)	-14.2% (active)	-86.5% (active)	-80.2% (active)	-95.1% (active)	-41.4% (active)	
Nc1nc(=O)n([C@H]2C[C@H](O)[C@@H](CO)O2)cc1C=O	109%	112%	-19.5% (active)	101%	108%	107%	82.1%	121%	57.7%	
COc1ccc2c(c1)c(-c1nn3cc(-c4ccncc4)nc3s1)cn2C	104%	77.6%	84.3%	53.3%	130%	71.4%	50.6%	83.7%	43.9%	47.2%
Brc1cccc(-c2cc(-c3ccc4c(c3)OC=CO4)[nH]n2)c1	58.7%	56.7%	59.3%	50.4%	108%	43.7%	29.9%	42.6%	22%	
Cc1ccccc1NC(=O)Nc1nc2ccc([N+](=O)[O-])cc2s1	-9.75% (active)	10.3%	6.76% (active)	9.02% (active)	12.2%	3.8% (active)	-19.4% (active)	-24.7% (active)	16.2%	
COc1cccc2c1C=CC1(O2)Oc2cccc(OC)c2C=C1C (stereo unspecified)	57.7%	47.7%	49%	47%	103%	40.4%	29.2%	5.37% (active)	10.1%	
CCCc1cc2cc(-n3nc(CC)c4c3CC(C)(C)CC4=O)cc(NC3CCC(O)CC3)c2c(=O)[nH]1 (stereo unspecified)	53.1%	52.4%	7.81% (active)	14.1%	0.71% (active)	8.86% (active)	19.6%	37%	21.8%	
Cc1cccc(N2CCN(C3=C(Cl)C(=O)c4ncccc4C3=O)CC2)c1	99.9%	104%	75.1%	18.3%	117%	-32.9% (active)	52%	103%	4.71% (active)	9.85% (active)
COc1cc2cc(Oc3ccc(NC(=O)Nc4ccc(F)c(C(F)(F)F)c4)cc3)c(C)nc2cc1OCCN(C)C	115%	97.6%	96.4%	86.6%	106%	106%	85.1%	93.6%	15.8%	89.5%
CC(C)(C)OC(=O)Nc1ccc(-c2cccc(Oc3ccc4nnc(Cl)n4n3)c2)cc1	65.8%	86.7%	78.7%	67.6%	71.1%	88%	83.6%	70.1%	60.4%	46.3%
CC1=C(C)C(=O)C(Nc2ccc(C)c(C)c2)=C(Br)C1=O	112%	34.2%	98.7%	90.8%	157%	102%	94%	91.1%	-16.8% (active)	-14.7% (active)
Cc1ccc2c(n1)C(=O)C(Cl)=C(Nc1cccc(C(=O)OC(C)(C)C)c1)C2=O	115%	86.3%	94.1%	78.4%	120%	77%	77.7%	66.6%	10.6%	6.09% (active)
CCN(CC)S(=O)(=O)c1ccc(-c2nc(C(Cl)Cl)nc3cc(-c4ccc(F)cc4)nn23)cc1	82.3%	32%	67.6%	27.6%	49.9%	0.483% (active)	12%	56.2%	73.9%	56.6%
COc1ccc(C(C)=C(c2ccc(OCCN3CCCCCC3)cc2)c2ccc(OCCN3CCCCCC3)cc2)cc1	-65.2% (active)	1.68% (active)	0.944% (active)	-79.3% (active)	27.1%	-57.8% (active)	-45.9% (active)	27.9%	0.672% (active)	-5.35% (active)
C#C[C@]1(O)CC[C@H]2[C@@H]3CC=C4c5sc(Nc6ccc(C)cn6)nc5CC[C@]4(C)[C@H]3CC[C@@]21C	-25.1% (active)	-21.7% (active)	45.9%	-63.7% (active)	18.6%	17.4%	-74.1% (active)	-26.5% (active)	10.6%	-42.3% (active)
Oc1ccc(-c2nc3ccc(/C(=N\N=C\c4ccc(Cl)cc4)c4ccccc4)cc3[nH]2)cc1	90.6%	98.9%	83.5%	63.5%	105%	86.8%	76.1%	65.7%	21.6%	57%
O=C1[C@H]2Cc3c([nH]c4ccccc34)[C@H](c3ccc(Cl)cc3)N2C(=O)CN1C1CCN(CC2CCCCC2)CC1	98.2%	81.5%	69.7%	39.1%	112%	74.8%	37.9%	80.4%	39.3%	35.1%
CCOC(=O)c1cccc(NC2=C(Cl)C(=O)c3nc(C)ccc3C2=O)c1	105%	92.1%	95.5%	93.1%	119%	96.1%	108%	88.8%	15%	48.5%
O=C(/C=C/C=C/c1csc(Br)n1)NO	109%	102%	95.1%	71.9%	86.6%	92.6%	83.9%	92.8%	43.1%	75.3%
Cc1ccc(C(=O)Nc2ccc(CNCCN3CCNCC3)c(C(F)(F)F)c2)cc1C#Cc1cnc2cccnn12	64%	29.6%	76.2%	76.7%	129%	57%	75.9%	-33.4% (active)	-39.7% (active)	-49.5% (active)
Cc1ccc(C(=O)CSc2nnc(-c3ccc(-c4ccc(Cl)cc4)nc3C)o2)cc1	112%	68.6%	99.7%	93.9%	191%	95.4%	95.8%	98.2%	108%	103%
CCN(CC)CCOc1ccc(C(=C(C)Cc2ccc(OC)cc2)c2ccc(OCCN(CC)CC)cc2)cc1	116%	84%	86.1%	68.3%	111%	46.7%	69.8%	85.7%	3.83% (active)	3.61% (active)
C(=N\Nc1nc(N/N=C/c2ccc3c(c2)OCO3)nc(N2CCCCC2)n1)/c1ccc2c(c1)OCO2	103%	93.7%	79.7%	74.4%	121%	94.9%	98.9%	51.7%	20.4%	56.3%
COc1ccc(NC(=O)CCCCCCNC(=O)C(O)(O)C(F)(F)F)cc1	12.7%	61.7%	59.9%	37.7%	6.59% (active)	20.2%	26%	41.8%	26.2%	21%
